EBI2 block = antagonists of human EBI2 receptor. AID 651636. P32249. EBI2 beta-arrestin recruitment, luminescence, 7a,25-OHC stimulated. inhibition, % at 5 µM. hit rate 0.81% among 360,000; in the data active = inhibition above about 38%;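 also: enzyme fragment complementation signal reports receptor beta-arrestin coupling in cells; 0% = agonist plus DMSO wells and 100% = wells without agonist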
Target sequence (P32249 whole entry, looked up, the tested form may be a part): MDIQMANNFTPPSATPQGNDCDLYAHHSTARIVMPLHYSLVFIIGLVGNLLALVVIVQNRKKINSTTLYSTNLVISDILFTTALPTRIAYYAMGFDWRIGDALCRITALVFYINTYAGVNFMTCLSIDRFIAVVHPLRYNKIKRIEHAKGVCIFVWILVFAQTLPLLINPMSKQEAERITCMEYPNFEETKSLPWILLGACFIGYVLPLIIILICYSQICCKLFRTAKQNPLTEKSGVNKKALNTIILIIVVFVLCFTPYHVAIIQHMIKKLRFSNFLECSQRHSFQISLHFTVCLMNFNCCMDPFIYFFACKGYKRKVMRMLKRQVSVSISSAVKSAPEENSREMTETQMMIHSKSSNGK
PfHsp90 set2 = inhibits growth of yeast expressing Plasmodium falciparum Hsp90; S. cerevisiae expressing PfHsp90, BacTiter-Glo ATP, 48 h; yeast lacking PDR1 and PDR3 efflux regulators; hit rate 0.32% among 310,000; inhibition, % at 9.4 µM; AID 504621;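 active = every replicate shows inhibition above about 80%, whatever the replicate mean, limit read from the data; inconclusive = mean inhibition reaches the set limit but some replicate falls short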;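 also: 0% = DMSO neutral controls and 100% = 20 µM radicicol positive controls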
SKKanGAS inh = blocks kanamycin growth of S. pyogenes SKKanGAS strain; BacTiter-Glo, 6 h; inhibition, % at 7.5 µM; hit rate 1.3% among 300,000; AID 1662;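 active = mean replicate score, as percent of positive control median, at least 50; inconclusive = mean below 50 but one replicate at or above 50; inactive = mean and every replicate below 50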;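 also: strain carries kanamycin resistance gene driven by streptokinase promoter and grows in 40 µg/ml kanamycin; loss of luminescence reflects streptokinase promoter inhibition or plain growth inhibition; 0% = median of DMSO wells and 100% = positive control at its reference dose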
tim23-1 inh = inhibits growth of tim23-1 mutant yeast; S. cerevisiae tim23-1 growth, BacTiter-Glo luminescence, 24 h; inhibition, % at 20 µM; hit rate 1.3% among 330,000;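 active = growth inhibition of the mutant yeast at or above 50%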;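 also: temperature-sensitive mutant grown at 25 °C; plate controls were DMSO-treated mutant yeast for no effect and medium wells lacking yeast for full effect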
tim10-1 inh = growth inhibitors of tim10-1 mutant yeast; hit rate 2.2% among 330,000; S. cerevisiae tim10-1 ts strain growth, BacTiter-Glo, 24 h; inhibition, % at 20 µM;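 active = inhibition of at least 40%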;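 also: mutant grown at 25 °C; 0% = DMSO wells with yeast and 100% = wells holding no yeast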
TIM10 inh = inhibits growth of TIM10 yeast strain; S. cerevisiae TIM10 strain growth, BacTiter-Glo luminescence, 24 h; inhibition, % at 10 µM; hit rate 1.4% among 330,000;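 active = inhibition of 40% or more at the single tested concentration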;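 also: wild-type TIM10 isogenic control strain grown at permissive 25 °C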
tim10-1 confirm = confirmation of tim10-1 mutant yeast growth inhibitors. shares compounds with tim10-1 inh. S. cerevisiae tim10-1 ts strain growth, BacTiter-Glo, 24 h. inhibition, % at 20 µM. hit rate 56% among 7,400;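 active = inhibition of yeast growth at or above a set limit in either of two repeat tests at 20 µM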;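 also: tim10-1 mutant grown at permissive 25 °C to find synthetic lethal compounds; 0% = DMSO yeast wells and 100% = medium wells without yeast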
tim10 confirm = TIM10 yeast growth inhibition, confirmed; shares compounds with TIM10 inh; S. cerevisiae tim10 strain growth, BacTiter-Glo luminescence, 24 h; inhibition, % at 10 µM; hit rate 63% among 4,600; AID 463215;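 active = inhibition of yeast growth at or above a set limit in either of two replicates at 10 µM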;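 also: this counterscreen used the strain with wild-type TIM10; 0% = yeast with DMSO and 100% = medium wells lacking yeast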
tim23-1 conf = confirmation of tim23-1 mutant yeast growth inhibitors; shares compounds with tim23-1 inh; S. cerevisiae tim23-1 growth, BacTiter-Glo luminescence, 24 h; inhibition, % at 20 µM; hit rate 83% among 4,400;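 active = inhibition above about 39% in either of two replicate wells at 20 µM, limit read from the data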;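 also: temperature-sensitive tim23-1 mutant grown at 25 °C; 0% = DMSO wells with yeast and 100% = medium wells without yeast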
* marks the source's active call; other numbers are inactive results; ? = inconclusive; . = no result given; ! = not active in a repeat. Hits are enriched below; roughly 4.7% of the tested compounds scored in any of these assays.

SMILES	EBI2 block	PfHsp90 set2	SKKanGAS inh	tim23-1 inh	tim10-1 inh	TIM10 inh	tim10-1 confirm	tim10 confirm	tim23-1 conf
COc1ccc(/C(N)=N/OC(=O)/C=C/c2ccccc2)cc1	-9.1	17.4	6.6	80.0*	62.0*	60.7*	40.6*	68.1*	72.2*
CCN(CC)c1nc(C(N)=O)cc(-c2ccccc2)n1	-15.8	-7.4	-5.3	66.9*	63.1*	48.4*	61.1*	14.8	73.8*
COc1ccc(S(=O)(=O)Nc2cc(C)on2)cc1	-7.2	1.0	-0.5	1.1	-1.1	6.8	.	.	.
O=C(O)c1cnc(-c2ccccc2)nc1Sc1ccc(Cl)cc1Cl	7.8	.	?	51.0*	53.5*	12.6	14.7	.	-43.5
O=[N+]([O-])c1cc(Cl)c(Cl)c(Cl)c1Cl	2.9	-6.0	.	11.2	11.5	-0.5	.	.	.
Cc1cccc(NC(=O)/C(C#N)=C/c2ccccc2O)n1	-11.0	3.6	-4.3	14.8	22.3	11.1	.	.	.
O=c1c(O)c(-c2cccs2)oc2ccc(Cl)cc12	-6.5	-6.9	66.4*	52.9*	41.6*	71.8*	32.4*	59.1*	65.9*
N#C/C(=C\c1ccc(O)cc1)C(=O)N1CCCC1	-4.4	10.7	-5.8	18.8	-3.3	5.5	.	.	.
COc1cccc(NC(=S)NC2CC(C)CC(C)(C)C2)c1 (configuration not stated)	10.2	.	.	.	.	.	.	.	.
O=c1oc2ccccc2nc1/C=C(O)/C=C/c1ccc(F)cc1	-6.1	38.0	1.5	63.6*	41.3*	56.0*	58.8*	57.5*	-12.7
Cc1cc(-c2ccc(N=Nc3c(S(=O)(=O)O)cc4cc(S(=O)(=O)O)cc(N)c4c3O)c(C)c2)ccc1N=Nc1c(S(=O)(=O)O)cc2cc(S(=O)(=O)O)cc(N)c2c1O	.	.	.	72.0*	64.5*	54.9*	65.7*	46.6*	77.3*
Cc1noc(C)c1N=Nc1ccccc1C(=O)O	9.5	-4.7	-7.5	-2.5	-7.5	3.3	.	.	.
CCN1C(=O)/C(=C\c2ccc3c(c2)OCO3)C(C(=O)OC)=C1C	-2.0	.	-8.0	50.0	46.5*	56.3*	45.2*	42.9*	61.7*
Cc1[nH]n(-c2ccccc2)c(=O)c1C(C[N+](=O)[O-])c1ccc(Cl)cc1 (configuration not stated)	-18.3	.	6.7	85.9*	58.2*	49.2*	47.6*	28.2	83.7*
C(=C\c1ccco1)/c1nc2ccccc2[nH]1	-5.0	13.2	10.7	-4.1	13.7	30.7	.	.	.
CCc1nc2c(OCc3cc(Cl)cc(Cl)c3)cccn2c1N(C)C(=O)c1ccc(OC)cc1	2.3	.	.	.	.	.	.	.	.
Cc1ccc(NC(=O)CCNS(=O)(=O)c2cccc3nsnc23)cc1F	-0.6	11.4	2.4	5.4	-10.2	3.6	.	.	.
CC(C)(C)c1ccc(-n2nc(C(N)=O)c(O)cc2=O)cc1	-4.5	-9.5	4.6	10.9	25.1	5.0	.	.	.
CCOc1cc(-c2cc(-c3ccc(N)cc3)nc(N)c2C#N)ccc1O	0.3	-8.4	38.3	50.4*	41.3*	17.5	14.8	.	53.0*
CCCCOC(=O)Nc1nc2ccccc2s1	12.6	-0.1	-0.4	20.2	4.7	10.8	.	.	.
COc1cccc(CNC(=S)Nc2cc(C)ccc2C)c1	-5.0	-42.5	2.4	6.7	34.5	32.4	.	.	.
CCCCCCCCCCCCCCCC(=O)NCCc1c[nH]c2ccccc12	17.2	-4.3	3.7	-16.9	13.7	-5.1	.	.	.
Nc1cccc2c1C(=O)N(C(=O)/C=C/c1ccc(F)cc1)C2=O	1.6	14.3	2.9	74.2*	58.8*	49.3*	60.8*	47.0*	86.1*
CCOC(=O)c1c2c(c(=S)n(-c3ccccc3)c1N)CCC2	1.3	-0.2	4.6	58.2*	54.0*	-0.4	37.0*	.	66.8*
Cc1csc(NC(=O)c2cccn2C)n1	-6.8	-7.9	15.4	15.4	1.8	8.2	.	.	.
SMILES	EBI2 block	PfHsp90 set2	SKKanGAS inh	tim23-1 inh	tim10-1 inh	TIM10 inh	tim10-1 confirm	tim10 confirm	tim23-1 conf
O=C(O)c1cc2c([nH]c1=O)CCCC2	0.5	-3.5	1.7	1.4	5.1	-10.8	.	.	.
COc1ccc(C(=O)N/C(=C\c2cn(C)c3ccccc23)C(=O)OCC(C)C)cc1	1.8	-24.6	16.2	-2.5	12.7	2.9	.	.	.
N/C(Cc1ccc([N+](=O)[O-])cc1)=N\OC(=O)c1ccccc1F	0.5	9.0	-5.6	58.9*	71.7*	64.1*	71.5*	52.3*	54.2*
COc1ccc(NC(=O)COC(=O)c2ccc(-n3cnnn3)cc2)cc1Cl	-9.4	.	2.2	13.8	0.5	0.9	.	.	.
Cc1ccc(-c2csc(=S)n2CC(=O)OCC(=O)NC(C)C(C)C)cc1 (configuration not stated)	-14.7	11.5	-4.5	24.6	25.8	23.0	.	.	.
Cc1ccc(CN2CC(C(=O)NCCC3=CCCCC3)CC2=O)cc1 (configuration not stated)	1.7	13.5	.	19.7	9.4	6.6	.	.	.
CC1CCC(=C(C#N)C(=O)Nc2cccc(Cl)c2)CC1 (configuration not stated)	-1.2	-20.6	-15.0	59.8*	45.2*	34.6	42.1*	.	51.3*
N/C(=N\OC(=O)CC1CCCCC1)c1ccc(Br)cc1	-0.8	18.0	0.4	12.7	32.6	19.4	.	.	.
COc1cc(-c2nc3ccccc3s2)ccc1O	-3.6	-14.2	1.6	51.8*	50.2*	49.3*	53.4*	48.0*	54.9*
CCCC[n+]1c2ccccc2cc2ccccc21	-8.2	-14.0	-9.6	65.0*	71.3*	73.9*	70.4*	69.3*	64.0*
O=C1C2C(C(=O)N1/N=C/c1ccc([N+](=O)[O-])o1)C1C=CC2C12CC2 (configuration not stated)	-11.2	4.0	10.0	63.9*	56.5*	43.5*	49.8*	-14.0	62.5*
COc1ccc(C(=O)c2c(C(F)(F)F)oc3c2C(=O)c2ccccc2C3=O)cc1	19.2	-44.5	97.0*	78.5*	55.3*	50.6*	52.2*	75.9*	73.2*
C[C@@H]1CN([C@@H](C)CO)S(=O)(=O)c2ccc(C#CC3CCCCC3)cc2O[C@@H]1CN(C)Cc1cccnc1	11.6	.	.	.	.	.	.	.	.
Cc1ccc(NC(=O)COc2ccccc2C=O)cc1Cl	8.1	17.5	-0.7	68.6*	42.7*	50.7*	26.0	50.6*	69.0*
Cc1ccc2c(C)c(C(=O)N(Cc3ccc(F)cc3)C3CCS(=O)(=O)C3)oc2c1 (configuration not stated)	12.5	-22.6	-7.0	17.1	30.2	13.2	.	.	.
O=C(/C=C\c1ccccc1OC(=O)c1ccccc1F)c1cc2ccccc2o1	44.8*	-26.4	-5.9	58.7*	54.7*	48.5*	34.5*	22.9	49.9*

Compound activity (PubChem)
